From PubChem BioAssay
A selection: hits, their analogues and other compounds. The true share with any hit is near 3.7%.
TIM10 inh: inhibits growth of TIM10 yeast strain | AID 463195 | inhibition, % at 10 µM | S. cerevisiae TIM10 strain growth, BacTiter-Glo luminescence, 24 h | 1.4% of 330,000 active;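 active = inhibition of 40% or more at the single tested concentration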;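 note: wild-type TIM10 isogenic control strain grown at permissive 25 °C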
PfHsp90 set2: inhibits growth of yeast expressing Plasmodium falciparum Hsp90 | AID 504621 | S. cerevisiae expressing PfHsp90, BacTiter-Glo ATP, 48 h; yeast lacking PDR1 and PDR3 efflux regulators | 0.32% of 310,000 active | inhibition, % at 9.4 µM;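 active = every replicate shows inhibition above about 80%, whatever the replicate mean, limit read from the data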
tim10-1 inh: inhibits growth of tim10-1 mutant yeast. S. cerevisiae tim10-1 ts strain growth, BacTiter-Glo, 24 h. inhibition, % at 20 µM. 2.2% of 330,000 active;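 active = inhibition of at least 40%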;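 note: mutant grown at 25 °C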
tim23-1 inh: inhibits growth of tim23-1 mutant yeast; inhibition, % at 20 µM; S. cerevisiae tim23-1 growth, BacTiter-Glo luminescence, 24 h; 1.3% of 330,000 active;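 active = growth inhibition of the mutant yeast at or above 50%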;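 note: temperature-sensitive mutant grown at 25 °C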
V-ATPase pH: regulators of yeast V-ATPase proton transport. 0.37% of 350,000 active. S. cerevisiae, pHLuorin cytosolic pH fluorescence. AID 504577. response, % at 10 µM; in the data active = response mostly above about 7.3%, no sharp cut-off; inactive = mostly below about 5.4%; note: actives read high
tim10-1 conf: confirmation of tim10-1 mutant yeast growth inhibitors; shares compounds with tim10-1 inh; S. cerevisiae tim10-1 ts strain growth, BacTiter-Glo, 24 h; inhibition, % at 20 µM; 56% of 7,400 active;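 active = inhibition of yeast growth at or above a set limit in either of two repeat tests at 20 µM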;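 note: tim10-1 mutant grown at permissive 25 °C to find synthetic lethal compounds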
tim10 confirm: TIM10 yeast growth inhibition, confirmed; shares compounds with TIM10 inh; S. cerevisiae tim10 strain growth, BacTiter-Glo luminescence, 24 h; inhibition, % at 10 µM; 63% of 4,600 active; AID 463215;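 active = inhibition of yeast growth at or above a set limit in either of two replicates at 10 µM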; note: this counterscreen used the strain with wild-type TIM10
Each line names hits and unclear results; the compound was inactive in the other large screens (follow-up assays come after a bar, where shown).

Cc1nc(SCC(=O)N2CCCC2=O)c2c(C)c(C)sc2n1	none (no result: TIM10 inh, PfHsp90 set2, tim10-1 inh, tim23-1 inh)
S=c1cn[nH]c2ccccc12	none (no result: TIM10 inh, tim10-1 inh, tim23-1 inh)
CC(=O)c1cccc(NC(=O)CCn2c(=O)oc3ccccc32)c1	none
CC(=O)NC1C(c2nc3ccccc3s2)=C(c2ccccc2)C(=O)N1c1ccc(C)cc1 (configuration not stated)	TIM10 inh 51, tim10-1 inh 53 | tim10-1 conf 51 | tim10 confirm 37
COc1ccccc1-c1coc2cc(OC(=O)N3CCOCC3)ccc2c1=O	none (no result: PfHsp90 set2)
O=C(/C=C/c1ccccc1[N+](=O)[O-])c1ccc(F)cc1	TIM10 inh 42.6, tim10-1 inh 47.2 | tim10-1 conf 43.9 | tim10 confirm inactive
O=C(COC(=O)c1ccc([N+](=O)[O-])s1)NCCc1ccccc1	TIM10 inh 46.3, tim10-1 inh 50.4 | tim10-1 conf 47.0 | tim10 confirm 57.2
COc1ccc2cc3cc(C(=O)NCCN4CCN(c5ccccc5F)CC4)oc3nc2c1	TIM10 inh 79.0, tim10-1 inh 70.9 | tim10-1 conf 63.0 | tim10 confirm inactive
CCC1Nc2ncnc(N3CCN(c4ccccn4)CC3)c2N(Cc2ccc(Cl)cc2)C1=O (configuration not stated)	none
Cc1ccc(C(OCC(O)CNCc2ccc(F)cc2)c2ccccc2)cc1 (configuration not stated)	TIM10 inh 68, tim10-1 inh 64 | tim10-1 conf 74 | tim10 confirm 61
O=C(CSc1nnc(-c2cccnc2)o1)Nc1cccc(F)c1	none
CCC(c1nnnn1CCc1ccccc1)N1CCN(c2ccc(OC)cc2)CC1 (configuration not stated)	TIM10 inh 43, tim10-1 inh 41 | tim10-1 conf inactive | tim10 confirm inactive
COc1ccc(/C=C/C(=O)c2c(C)nc3ccccn23)cc1	none (no result: PfHsp90 set2)
COc1ccccc1NC(=O)COC(=O)c1ccc([N+](=O)[O-])s1	TIM10 inh 81.8, tim10-1 inh 70.0 (no result: PfHsp90 set2) | tim10-1 conf 67.6 | tim10 confirm 88.7
CC(C)NC(=S)N/N=C1\CCCCC1C1CCCCC1 (configuration not stated)	TIM10 inh 41.8, tim10-1 inh 44.0 (no result: PfHsp90 set2) | tim10-1 conf 31.8 | tim10 confirm inactive
CCCCc1ccc(NC(=S)N2CCCC(C)C2)cc1 (configuration not stated)	TIM10 inh 44.6, tim10-1 inh 43.5 | tim10-1 conf inactive | tim10 confirm 31.4
COCCNC(=O)c1cc2cc3ccc(OC)cc3nc2o1	none
O=C(N/N=C/c1ccc([N+](=O)[O-])o1)c1cc2ccccc2o1	TIM10 inh 45, tim10-1 inh 59 | tim10-1 conf 56 | tim10 confirm 79
CC(C)CC(=O)Nc1nnc(S(=O)(=O)N2CCCCCC2)s1	none
CCC/C=C/c1ccc(CN2C(C(C)C)C(=O)N(Cc3cn(Cc4ccco4)nn3)CCS2(=O)=O)cc1 (configuration not stated)	none (no result: TIM10 inh, PfHsp90 set2, tim10-1 inh, tim23-1 inh)
Cc1cccc(NC(=O)c2ccccc2OCC(=O)N2CCOCC2)c1C	none
Cc1ccc(NC(NC(=O)c2cccs2)C(Cl)(Cl)Cl)cc1C (configuration not stated)	TIM10 inh 58, tim10-1 inh 54 | tim10-1 conf 44 | tim10 confirm inactive
O=C1CC(N2CCC(c3nc4ccccc4o3)CC2)C(=O)N1c1cc(Cl)cc(Cl)c1 (configuration not stated)	TIM10 inh 40.5, tim10-1 inh 40.8 (no result: PfHsp90 set2) | tim10-1 conf inactive | tim10 confirm inactive
CCn1c2ccccc2c2cc(/C=N/n3cnnc3)ccc21	none
N/C(Cc1ccc([N+](=O)[O-])cc1)=N\OC(=O)C(c1ccccc1)c1ccccc1	TIM10 inh 50, tim10-1 inh 72 | tim10-1 conf 73 | tim10 confirm 63
CS(=O)(=O)c1ccc(Cl)c(NC(=O)c2cc(=O)[nH]c3ccc(S(=O)(=O)N4CCOCC4)cc23)c1	none
O=C(c1ccc2[nH]c3c(c2c1)CCCC3)N1CCN(c2ccc(F)cc2)CC1	TIM10 inh 41.9, tim10-1 inh 41.5 | tim10-1 conf inactive | tim10 confirm inactive
O=C(COC(=O)c1ccc([N+](=O)[O-])s1)NCc1ccc(F)cc1	TIM10 inh 64.4, tim10-1 inh 45.1 | tim10-1 conf inactive | tim10 confirm inactive
CC1(c2ccccc2)NC(=O)N(CC(=O)N2CCN(S(=O)(=O)c3c(F)cccc3F)CC2)C1=O (configuration not stated)	none
N/C(=N\OC(=O)/C=C/c1ccccc1)c1ccc(Cl)cc1	none
CCc1ccc(NC(=S)N2CCCCCCC2)cc1	TIM10 inh 40.6, tim10-1 inh 42.3 | tim10-1 conf inactive | tim10 confirm inactive
Cc1ccc(O)c(-c2cc(-c3cccc(F)c3)n[nH]2)c1	TIM10 inh 43, PfHsp90 set2 100, tim10-1 inh 53 | tim10-1 conf 34 | tim10 confirm inactive
Cn1cc(CN2CCCC(CO)(Cc3cccc(Cl)c3)C2)cn1 (configuration not stated)	none
CCN(CC)c1ccc(C=NCCNS(=O)(=O)c2ccc(C)cc2)cc1	none
C=CCNc1nnc(SC2CC(=O)N(c3ccc(OC)cc3)C2=O)s1 (configuration not stated)	TIM10 inh 40, tim10-1 inh 67 | tim10-1 conf 61 | tim10 confirm 46
C(=N\NCc1ccccc1)/c1ccc2nccnc2c1	none (no result: PfHsp90 set2)
CCC(=O)Nc1c2c(nn1-c1ccc(F)cc1)CS(=O)(=O)C2	none
CC1CCN(C(=O)/C(=C/c2ccccc2Cl)c2ccccc2)CC1	TIM10 inh 41.5, tim10-1 inh 41.5 | tim10-1 conf inactive | tim10 confirm inactive
COc1ccc(Sc2nc(-c3ccccn3)ncc2OC)cc1	none
CCCC(=O)NC(=S)Nc1cccc(Cl)c1N1CCCCC1	TIM10 inh 50, tim10-1 inh 44 | tim10-1 conf inactive | tim10 confirm 36
Cc1nc2ccccn2c1C(=O)/C=C/c1ccc(F)cc1	TIM10 inh 40.1, tim10-1 inh 49.5 (no result: PfHsp90 set2) | tim10-1 conf 36.7 | tim10 confirm 43.0
CC(=O)Nc1ccc(S(=O)(=O)N2CCSC2c2ccc(C)cc2)cc1 (configuration not stated)	TIM10 inh 42, tim10-1 inh 41 | tim10-1 conf inactive | tim10 confirm 34
Cc1cc(C)c2c(SC(C)C)nc(N)nc2n1	none
O=C(COC(=O)c1ccc([N+](=O)[O-])s1)NNC(=O)c1ccccc1	none (no result: PfHsp90 set2)
CCOC(=O)C1CCN(S(=O)(=O)c2cn(C)c(C)n2)CC1	none
Cc1ccc(Cl)cc1N(CC(=O)NC1CCCC1)C(=O)c1csnn1	none
c1ccc2nc3c(cc2c1)CCCCC3	none
